Experimental data reported in PubChem BioAssay (NCI).
Compounds without any hit were thinned out: in the full panel of roughly 83,000, 20% have a hit.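 Compound tested at a single concentration for 48 hours in 96-well plates; a percent growth value below 10 was scored as active.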 A number with no mark means an inactive call. The source made the active and inactive calls.

Key:
Experiment in all cases: NCI-60 one-dose screen, 48 h (100 = growth as untreated, 0 = no growth, -100 = all killed)
Details in all cases: 10 µM unless noted
SK-MEL-2 melanoma = test system: SK-MEL-2 melanoma
EKVX NSCLC = test system: EKVX NSCLC
SN12C renal = test system: SN12C renal
UO-31 renal = test system: UO-31 renal
TK-10 renal = test system: TK-10 renal
ACHN renal = test system: ACHN renal
CAKI-1 renal = test system: CAKI-1 renal
A498 renal = test system: A498 renal
CCRF-CEM leukemia = test system: CCRF-CEM leukemia
MOLT-4 leukemia = test system: MOLT-4 leukemia

SMILES | growth (SK-MEL-2 melanoma) | growth (EKVX NSCLC) | growth (SN12C renal) | growth (UO-31 renal) | growth (TK-10 renal) | growth (ACHN renal) | growth (CAKI-1 renal) | growth (A498 renal) | growth (CCRF-CEM leukemia) | growth (MOLT-4 leukemia)
NC(N)=NCCCCCNc1noc(Cc2c[nH]c3cc(Br)ccc23)n1 | 87.7% | 69.6% | 44.7% | 80.2% | 75.4% | 92.6% | 82.4% | 94% | 97.8% | 60.2%
COc1cc(-c2csc(NC(=O)c3ccc(N4CCOCC4)c(C(F)(F)F)c3)n2)cc(OC)c1OC | 23% | 33.7% | 48.9% | 15.4% | 64.5% | 21.6% | 36.4% | 56.7% | 14.2% | 10.1%
C#CCOc1ccc2ncnc(Nc3ccc(NC(=O)C=C)cc3)c2c1 | -0.222% (active) | 2.42% (active) | 1.14% (active) | -26.4% (active) | -62.7% (active) | -96.6% (active) | 24.3% | 74.1% | -39.5% (active) | -34.7% (active)
COc1ccc(/C=C(\C#N)n2nnc3cc(Cl)ccc32)cc1 | 26.1% | 11.4% | 11.7% | 25.9% | 25.6% | 14.6% | 32.7% | -23.5% (active) | 12.4% | 14.2%
COc1cc(C2CC(c3ccc(Nc4nc(Nc5ccc(Cl)cc5)nc(Nc5ccc(Cl)cc5)n4)cc3)=NN2C(C)=O)cc(OC)c1OC (stereo not given) | 80.4% | 94% | 102% | 84.8% | 118% | 96.7% | 90.4% | 113% | 101% | 79%
CC(C)COc1nc2c(c(=O)n(C)c(=O)n2C)n1C | 36.1% | 95.1% | 99.8% | 94.7% | 105% | 102% | 107% | 84.7% | 97.5% | 93.3%
CCO/C=N/C1=C(C#N)C(c2ccc(Cl)cc2)c2sc3c(F)cccc3c2O1 (stereo not given) | 14.2% | 75.7% | 79.7% | 66% | 88.1% | 92.3% | 41.3% | 56.5% | 38.1% | 71.5%
O=CN1N=C(c2cccc(Nc3ccnc4cc(Cl)ccc34)c2)CC1c1ccccc1 (stereo not given) | 1.53% (active) | 34.3% | 30.9% | 10.6% | 32.2% | 30.3% | 11.8% | 5.63% (active) | 8.4% (active) | 10%
COc1ccc(-c2cc(-c3cccnc3)nc3sc4c(=O)[nH]c(-c5ccc(Cl)cc5)nc4c23)cc1OC | 95.7% | 90% | 89.5% | 78.1% | 104% | 93.4% | 86.4% | 91.2% | 80.3% | 37.6%
O=C1/C(=C/c2ccccc2Br)COc2ccc(O)cc21 | 107% | 96.6% | 49.5% | 58.8% | 105% | 74.6% | 72.5% | 113% | 3.07% (active) | 27.2%
COC(=O)[C@]1(C)CCC[C@]2(C)[C@H]3C[C@H]4C(C(C)C)=C[C@]3(CC[C@H]21)[C@@H]1C(=O)CC[C@H](OCCC#N)[C@@H]14 | 86.6% | 57.1% | 93.5% | 71.1% | 94.8% | 87.5% | 68% | 105% | 81.5% | 48.6%
N#CSCC1CC(O)(c2ccccc2)CC(c2ccc(F)cc2)O1 (stereo not given) | -54.6% (active) | 34.2% | -61.5% (active) | 33.3% | 59.7% | 9.51% (active) | -44.9% (active) | 33.3% | 7.42% (active) | -0.406% (active)
COc1ccc(C(=O)c2cc3c(N)c(C(=O)Nc4ccc(C)cc4)sc3nc2C)cc1 | 56.1% | 40.8% | 37.2% | 41.2% | 61.3% | 46.8% | 28% | 14% | 15.7% | 20.5%
